Screens (PubChem)
C diff HTS – inhibitors of Clostridium difficile growth; Clostridium difficile clinical isolate growth, OD600, 24 h; hits give low values; growth activity, negative = inhibition, % at 16 µg/mL (by protocol); actives 0.25% (n = 86,000); AID 1259249;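 active means mean growth activity at or below -80% and every replicate also at or below -80%; inconclusive means mean at or below -80% but some replicate above -80%; inactive means mean growth activity above -80%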;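 further: 0% = DMSO wells and -100% = levofloxacin 16 µg/mL wells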
Pf Dd2 inh – P. falciparum Dd2 growth inhibition; SYBR Green, 72 h; hits give low values; activity change, % at 10 µM; actives 2.3% (n = 94,000); AID 1159554; in the data active means activity change below about -80%; inconclusive means no clear call, values can overlap the other calls
T cruzi growth-1 – inhibitors of T. cruzi proliferation; T. cruzi beta-gal in NIH3T3, GalScreen luminescence, 90 h; inhibition, % at 8.34 µM; actives 5.9% (n = 77,000); AID 624255;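 active means mean inhibition above about 93%, with at least 55% of replicates each passing it, limit read from the data, passing the limit was not always enough; inconclusive means only one of those two conditions holds; inactive means neither condition holds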
T cruzi growth-2 – Trypanosoma cruzi proliferation inhibition. shares compounds with T cruzi growth-1. T. cruzi beta-gal in NIH3T3, GalScreen luminescence, 90 h. inhibition, % at 8.35 µM. actives 72% (n = 5,600);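 active means mean replicate inhibition above about 95% and at least 55% of replicates individually reaching it, limit read from the data; inconclusive means only one of the two criteria is met; inactive means neither criterion is met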
T cruzi growth-3 – blocks T. cruzi growth in NIH3T3 host cells. shares compounds with T cruzi growth-1. T. cruzi beta-gal in NIH3T3, GalScreen luminescence, 90 h. inhibition, % at 2.09 µM. actives 21% (n = 5,600). AID 651740;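 active means mean inhibition above about 95%, with at least 55% of replicates also reaching it, limit read from the data; inconclusive means meets just one of the two conditions; inactive means meets neither condition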;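 further: plate controls were neutral control median for no effect and positive control median for full effect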
3T3 cytotox – kills mouse NIH/3T3 fibroblasts; shares compounds with T cruzi growth-1; NIH/3T3 viability, CellTiter-Glo ATP luminescence, 90 h; cytotoxicity (signal decrease), % at 8.35 µM; actives 14% (n = 5,600); AID 651742;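 active means mean signal decrease across replicates above about 35% based on untreated-well scatter, with enough replicates individually passing, limit read from the data; inconclusive means no rule stated though some were filed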;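 further: 0% = median of neutral control wells and 100% = median of positive control wells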
NIH3T3 tox 2 – kills mouse NIH/3T3 fibroblasts; shares compounds with T cruzi growth-1; NIH/3T3 viability, CellTiter-Glo ATP luminescence, 90 h; inhibition, % at 24.9 µM; actives 56% (n = 5,600); AID 651744;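 active means mean loss of cell viability signal at or above a set limit, and enough replicates individually reaching it; inconclusive means meets only the mean limit or only the replicate share; inactive means meets neither condition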;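 further: 0% = median of neutral control wells and 100% = median of positive control wells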
The depositor's hits bear a star; ? = inconclusive; . = not tested or not shown. Sampled rows, rich in hits. Any-hit rate of the full collection: about 6.8%.

SMILES	C diff HTS	Pf Dd2 inh	T cruzi growth-1	T cruzi growth-2	T cruzi growth-3	3T3 cytotox	NIH3T3 tox 2
C[C@@H]1CCCCO[C@H](CN(C)S(=O)(=O)c2ccc(Cl)cc2)[C@H](C)CN([C@H](C)CO)C(=O)c2cc(NS(C)(=O)=O)ccc2O1	-3	-51	19	.	.	.	.
C[C@H](CO)N1C[C@H](C)[C@H](CN(C)C(=O)Nc2ccccc2)Oc2ncc(/C=C/c3ccccc3)cc2C1=O	-2	-69	97*	98*	65	36*	90*
C[C@H]1CN([C@@H](C)CO)S(=O)(=O)c2ccc(Br)cc2O[C@H]1CN(C)S(=O)(=O)c1ccc(F)cc1	.	-9	106*	106*	9	16	?
C[C@@H]1CN([C@H](C)CO)C(=O)Cc2cc(NC(=O)NC3CCCCC3)ccc2O[C@H]1CN(C)C(=O)Nc1cccc2ccccc12	25	-21	25	.	.	.	.
C[C@@H]1CN([C@@H](C)CO)S(=O)(=O)c2ccc(C3=CCCCC3)cc2O[C@H]1CN(C)Cc1ccccc1	.	-52	121*	93	110*	83*	104*
Cc1ccc(S(=O)(=O)N(C)C[C@@H]2Oc3cc(C#Cc4ccccc4)ccc3S(=O)(=O)N([C@@H](C)CO)C[C@@H]2C)cc1	4	-39	.	.	.	.	.
COc1ccc(-c2ccc([C@@H]3[C@@H](CO)N(C(=O)c4cccnc4)[C@H]3C#N)cc2)cc1	-2	-27	96*	63	-13	-18	11
Cc1noc(C)c1S(=O)(=O)N(C)C[C@H]1OCCCC[C@H](C)Oc2ccc(NS(=O)(=O)c3ccccc3)cc2C(=O)N([C@@H](C)CO)C[C@@H]1C	1	-59	103	.	.	.	.
C[C@H](CO)N1C[C@H](C)[C@H](CN(C)S(C)(=O)=O)Oc2cc(C#CC3CCCC3)ccc2S1(=O)=O	.	3	?	100*	35	27	66*
C[C@H]1CCCCO[C@H](CN(C)C(=O)Nc2ccccc2)[C@@H](C)CN([C@@H](C)CO)C(=O)c2cc(NS(=O)(=O)c3ccc(Cl)cc3)ccc2O1	-1	-84*	?	103*	37	-38	-18
C[C@@H]1CN([C@H](C)CO)S(=O)(=O)c2ccc(-c3cncnc3)cc2O[C@H]1CN(C)Cc1ccccc1	-3	-34	?	91	64	52*	68*
COc1ccc(NC(=O)Nc2ccc3c(c2)C(=O)N([C@@H](C)CO)C[C@H](C)[C@H](CN(C)C(=O)Cc2ccccc2)OCCCC[C@H](C)O3)cc1	-6	-66	?	112*	-4	-10	3
C/C=C/c1ccc([C@@H]2[C@@H](CO)N3CCCCN(S(=O)(=O)c4ccc(OC)cc4)C[C@@H]23)cc1	-7	-27	76	.	.	.	.
C[C@H](CO)N1C[C@H](C)[C@H](CN(C)S(C)(=O)=O)OCCCC[C@H](C)Oc2ccc(NC(=O)Nc3ccccc3)cc2C1=O	-4	34	-17	.	.	.	.
O=C(C[C@@H]1C[C@@H]2c3cc(NC(=O)Nc4ccc(C(F)(F)F)cc4)ccc3O[C@@H]2[C@H](CO)O1)NCc1ccc2c(c1)OCO2	2	0	45	.	.	.	.
O=C(N[C@H]1CC[C@@H](CCn2cc(-c3ccccc3)nn2)O[C@@H]1CO)c1ccccc1F	0	-11	-19	.	.	.	.
N#Cc1ccc(-c2ccc([C@@H]3[C@@H]4CN(S(=O)(=O)c5ccc(-c6ccccc6)cc5)C[C@H]3N4)cc2)cc1	2	-74	.	.	.	.	.
Cc1cccc(-c2ccc([C@H]3[C@@H](CO)N4CCCCN(CCC(F)(F)F)C[C@H]34)cc2)c1	33	-85*	105*	100*	102*	32	105*
C[C@@H]1CCCCO[C@@H](CN(C)C(=O)Nc2ccc3c(c2)OCO3)[C@@H](C)CN([C@H](C)CO)C(=O)c2cc(NC(=O)Nc3ccc(C(F)(F)F)cc3)ccc2O1	-2	16	86	.	.	.	.
COc1ccc2c3c(n(C)c2c1)[C@H](CO)N(C)CC31CN(C(=O)Nc2cccc(F)c2)C1	2	-20	.	.	.	.	.
C[C@@H]1CN([C@H](C)CO)C(=O)c2cc(N(C)C)ccc2O[C@H]1CN(C)Cc1ccc(Oc2ccccc2)cc1	-7	-24	60	.	.	.	.
CN1c2ccc(-c3ccccc3)cc2[C@H]2[C@H](CCN2C(=O)Cc2ccccn2)[C@@H]1CO	13	-3	113*	103*	59	-41	-11
O=C(c1ccc(F)cc1)N1CC(=O)N2[C@H](C1)[C@H](c1ccc(-c3cccnc3)cc1)[C@@H]2CO	-3	-6	.	.	.	.	.
C[C@H]1CCCCO[C@@H](CN(C)Cc2ccc3c(c2)OCO3)[C@@H](C)CN([C@@H](C)CO)C(=O)c2cc(N(C)C)ccc2O1	-3	-9	11	.	.	.	.
OC[C@H]1[C@H](c2ccc(-c3cccc(F)c3)cc2)[C@@H]2CN(CCC(F)(F)F)CCCCN12	54	-67	80	.	.	.	.
SMILES	C diff HTS	Pf Dd2 inh	T cruzi growth-1	T cruzi growth-2	T cruzi growth-3	3T3 cytotox	NIH3T3 tox 2
O=C(Cc1cccnc1)N1CC(=O)N2[C@H](C1)[C@@H](c1ccc(C#CC3CC3)cc1)[C@@H]2CO	-5	-18	.	.	.	.	.
COc1ccccc1-c1ccc2c(c1)O[C@H](CN(C)CC1CCOCC1)[C@@H](C)CN([C@@H](C)CO)S2(=O)=O	-1	-36	.	.	.	.	.
CCC(=O)N(C)C[C@H]1[C@H](c2ccc(C3=CCCC3)cc2)[C@@H](CO)N1C(=O)CC	1	15	90	.	.	.	.
C[C@@H]1CN([C@@H](C)CO)C(=O)c2cc(-c3ccccc3)cnc2O[C@H]1CN(C)C	-2	12	21	.	.	.	.
CC=Cc1ccc2n(c1=O)C[C@@H]1[C@@H](CO)[C@H](C(=O)NCCc3ccncc3)N(CCC(F)(F)F)[C@H]21 (mixture of isomers)	1	2	108*	-49	-39	-30	5
C[C@H](CO)N1C[C@H](C)[C@H](CN(C)Cc2ccncc2)Oc2ccc(NS(=O)(=O)c3ccc(F)cc3)cc2C1=O	2	3	70	.	.	.	.
Cn1cnc(S(=O)(=O)N2CCCCN3[C@@H](CO)[C@H](c4ccc(-c5cccc(F)c5)cc4)[C@@H]3C2)c1	-1	25	70	.	.	.	.
C[C@@H]1CCCCO[C@H](CN(C)Cc2ccc3c(c2)OCO3)[C@H](C)CN([C@H](C)CO)C(=O)c2cc(NC(=O)Nc3ccc(F)cc3)ccc2O1	2	-74	96*	103*	59	21	104*
CCCNC(=O)N[C@H]1CC[C@@H](CCn2cc(-c3cccc(F)c3)nn2)O[C@H]1CO	.	10	9	.	.	.	.
CC(C)C#Cc1ccc2c(c1)O[C@@H](CN(C)Cc1cccnc1)[C@H](C)CN([C@@H](C)CO)S2(=O)=O	2	-51	107*	99*	92	56*	67*
C[C@@H]1CN([C@H](C)CO)C(=O)CCCn2nncc2CO[C@@H]1CN(C)CC1CCCC1	-2	-5	-5	.	.	.	.
